HEK293 tox = HEK 293 cell cytotoxicity. Potency, µM (doses to about 115 µM), for the others: at the highest dose activity change, negative = cytotoxicity, most hits filed as inhibitors. HEK 293 viability, ATP luminescence (CellTiter-Glo), 48-72 h. actives 6.6% (n = 94,000); note: % is set by controls: 0 for no effect and ±100 for the full control effect; nearly all actives have a fitted effect of over 60% in size
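HEK 293 cells at 250 cells/well were exposed to compounds by pintool transfer for 48 or 72 hr at 37 degree Celsius, 5% CO2. Viability was read as ATP-coupled luminescence with CellTiter-Glo after 10 min at room temperature.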
FLuc inh = blocks purified firefly luciferase enzyme activity | actives 2.5% (n = 76,000) | Potency, µM (highest dose often 115 µM), usual class: inhibitors | P08659 | purified P. pyralis luciferase, luminescence, biochemical | AID 1347043; note: % is set by controls: 0 for no effect and ±100 for the full control effect; nearly all actives have a fitted effect of over 65% in size
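Purified 10nM P. pyralis luciferase with 10uM D-luciferin and 10uM ATP in 50mM Tris acetate pH 7.5, 10mM Mg acetate, 0.01% Tween-20, 0.05% BSA. qHTS titration; luminescence read by CCD imager.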
NPR1 antag = antagonists of human natriuretic peptide receptor Npr1; P16066; HEK293 hNpr1 GloSensor cGMP, ANP-stimulated luminescence; Potency, µM (top dose mostly 46.3 µM), without a hit: top-dose activity change, negative = inhibition, actives largely listed as inhibitors; actives 1.6% (n = 76,000); calls by dose curve; note: % is set by controls: 0 for no effect and ±100 for the full control effect; nearly all actives have a fitted effect of over 60% in size
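HEK293 cells stably expressing human Npr1 and cGMP GloSensor pGS-40F, loaded 2 h with 2% GloSensor reagent, given compound 30 min at room temperature. Luminescence read before and 20 min after 0.1 nM hNppA.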
GPT2 inhibitor = GPT2 alanine aminotransferase inhibition | Q8TD30 | Potency, µM (doses to about 57.7 µM), without a hit: at the highest dose activity change, negative = inhibition, most hits filed as inhibitors | actives 0.25% (n = 100,000) | Recombinant GPT2, coupled pyruvate oxidase/HRP Amplex Red fluorescence | AID 1671188; note: % is set by controls: 0 for no effect and ±100 for the full control effect; nearly all actives have a fitted effect of over 60% in size
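Recombinant GPT2 (10ng/uL) with 250uM a-KG and 2mM L-alanine, 30 min at room temperature, in HEPES pH 7.5 buffer. Pyruvate detected by pyruvate oxidase/HRP/Amplex Red fluorescence after 30 min in the dark; AOA (50uM) as positive control.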
3T3 cytotox = cytotoxic compounds in NIH 3T3 cells; NIH 3T3 viability, CellTiter-Glo ATP luminescence, 48-72 h; Potency, µM (titrated, usually from 96.7 µM), without a hit: top-dose activity change, negative = cytotoxicity, most hits filed as inhibitors; actives 4.3% (n = 94,000); AID 1345082; note: % is set by controls: 0 for no effect and ±100 for the full control effect; nearly all actives have a fitted effect of over 55% in size
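Cytotoxicity was measured by CellTiter-Glo ATP luminescence after 48 or 72 h compound exposure at 37 °C. Mouse NIH 3T3 fibroblasts were seeded at 400 cells/well and dosed by 23 nL pin transfer.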
NPR1 antag cnf = hNpr1 antagonism, confirmation assay; shares compounds with NPR1 antag; HEK293 hNpr1 cGMP GloSensor luminescence, ANP-stimulated; Potency, µM (doses to about 57.6 µM), inactives show at the highest dose activity change, negative = inhibition, usual class: inhibitors; actives 76% (n = 1,400); AID 1347044; calls by dose curve; note: nearly all actives have a fitted effect of over 70% in size
Npr2 selectivity = hNpr2 antagonism, selectivity versus Npr1 | shares compounds with NPR1 antag | HEK293 hNpr2 GloSensor cGMP luminescence, CNP-stimulated | Potency, µM (top dose mostly 57.6 µM), inactives show at the highest dose activity change, negative = inhibition, most hits filed as inhibitors | actives 67% (n = 1,400) | AID 1347046; calls by dose curve; note: nearly all actives have a fitted effect of over 70% in size
Target sequence (P20594 whole entry, looked up): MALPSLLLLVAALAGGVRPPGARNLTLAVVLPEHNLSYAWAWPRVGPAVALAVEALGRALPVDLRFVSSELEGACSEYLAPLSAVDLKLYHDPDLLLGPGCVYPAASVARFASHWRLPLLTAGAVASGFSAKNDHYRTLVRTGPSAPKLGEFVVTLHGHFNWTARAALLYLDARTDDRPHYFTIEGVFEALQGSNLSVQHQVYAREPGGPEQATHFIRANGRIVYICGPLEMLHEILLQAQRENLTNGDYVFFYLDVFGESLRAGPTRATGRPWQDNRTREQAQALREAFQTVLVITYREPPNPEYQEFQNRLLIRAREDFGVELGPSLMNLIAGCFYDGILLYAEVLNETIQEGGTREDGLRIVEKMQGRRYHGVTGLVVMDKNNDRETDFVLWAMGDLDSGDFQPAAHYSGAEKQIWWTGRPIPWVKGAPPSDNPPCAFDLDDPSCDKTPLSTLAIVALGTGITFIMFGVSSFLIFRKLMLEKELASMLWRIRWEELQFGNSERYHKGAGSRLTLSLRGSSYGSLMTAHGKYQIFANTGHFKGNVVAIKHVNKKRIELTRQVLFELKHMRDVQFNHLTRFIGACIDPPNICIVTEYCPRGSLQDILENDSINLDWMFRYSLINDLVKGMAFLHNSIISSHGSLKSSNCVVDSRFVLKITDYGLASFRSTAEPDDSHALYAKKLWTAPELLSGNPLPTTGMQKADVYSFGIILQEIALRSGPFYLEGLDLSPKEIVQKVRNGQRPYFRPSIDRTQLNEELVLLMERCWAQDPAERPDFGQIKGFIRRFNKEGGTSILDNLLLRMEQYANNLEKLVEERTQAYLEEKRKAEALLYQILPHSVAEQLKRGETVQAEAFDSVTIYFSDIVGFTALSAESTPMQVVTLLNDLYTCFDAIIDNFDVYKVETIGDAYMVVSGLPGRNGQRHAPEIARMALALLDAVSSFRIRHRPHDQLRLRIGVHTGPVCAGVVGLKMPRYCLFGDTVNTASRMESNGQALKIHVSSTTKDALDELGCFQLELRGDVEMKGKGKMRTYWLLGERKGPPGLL
FLuc counter = counter-screen for Npr1 antagonists: firefly luciferase inhibitors. shares compounds with NPR1 antag. purified FLuc enzyme, luminescence, Km substrate. Potency, µM (series often up to 57.6 µM), without a hit: at the highest dose activity change, negative = inhibition, most hits filed as inhibitors. actives 0.7% (n = 1,400); note: 0% is about no effect
GloSensor cGMP = counter-screen for Npr1 antagonists: GloSensor control cell line | AID 1347051 | actives 69% (n = 1,400) | Potency, µM (doses to about 57.6 µM), without a hit: at the highest dose activity change, negative = inhibition, usual class: inhibitors | HEK293 GloSensor cGMP, SNP-stimulated, luminescence | shares compounds with NPR1 antag; calls by dose curve; note: % is set by controls: 0 for no effect and ±100 for the full control effect; nearly all actives have a fitted effect of over 70% in size
* hit, by the source's call; i = inactive; ? = inconclusive; / = no result given; [ ] = dose if it differs, or a comment. An excerpt weighted towards active compounds, which were near 10% of everything screened. Unless noted, calls come from the whole dose curve; as a rule, active = well fitted curve in the direction sought with a large enough effect; inconclusive = small, poorly fitted or top-dose-only effect, or another doubt; inactive = no such curve, though single readings can be large; an effect the other way counts as inactive or inconclusive. Potency is the fitted concentration of half-maximal effect.

SMILES	HEK293 tox	FLuc inh	NPR1 antag	GPT2 inhibitor	3T3 cytotox	NPR1 antag cnf	Npr2 selectivity	FLuc counter	GloSensor cGMP
O=C(NCCc1ccccc1)C1CCCN(Cc2cccc(-c3cccs3)c2)C1 (centres undefined)	?	/	/	i	?	/	/	/	/
COc1ccc(C2Cn3nnc(C(=O)N4CCN(C(=O)c5ccc(C)s5)CC4)c3CO2)cc1 (centres undefined)	?	i	?	-1.0%	?	24.3µM*	24.3µM*	0.4%	24.3µM*
COc1ccc(-c2cc3nc4c(c(=O)n3[nH]2)CN(C(=O)c2ccc3[nH]ccc3c2)CC4)cc1	-30.0%	?	-2.9%	i	-11.5%	/	/	/	/
O=C(c1cccnc1)N1CCC(N2C(=O)C(OCC3CC3)C23CCCCC3)CC1 (centres undefined)	?	i	1.0%	i	-10.7%	/	/	/	/
COc1ccc(C)cc1C(=O)N1CCc2onc(-c3ccccc3F)c2C1	28.2µM*	i	14.1µM*	-1.6%	-29.4%	24.3µM*	21.7µM*	-0.9%	21.7µM*
Cc1ncsc1CN1CCC2(CC1)CC(Cc1nc(-c3ccccc3)no1)CCO2 (centres undefined)	17.8µM*	i	10µM*	?	?	12.2µM*	17.2µM*	-9.8%	13.7µM*
O=C(Cc1ccccc1Cl)NC1CCN(c2cc(C(F)(F)F)ncn2)CC1	?	i	11.2µM*	i	-40.7%	19.3µM*	15.3µM*	-1.4%	15.3µM*
CCOCCNC(=O)C1CCN(c2nccc(Nc3ccccc3OC)n2)CC1	?	/	/	-17.2%	?	/	/	/	/
COc1cccc(C(=O)N2CCN(c3cc(C(F)(F)F)nc(C)n3)CC2)c1	?	i	-1.2%	i	-17.0%	/	/	/	/
COCCN1C(=O)c2cccn2CC1CNC(=O)CCc1ccc(OC)cc1 (centres undefined)	-2.2%	/	/	i	i	/	/	/	/
Cc1cccc(CN2CCCn3nc(C)c(-c4ccccc4-c4ccccc4)c32)n1	?	i	15.8µM*	i	12.6µM*	11.1µM*	28µM*	-1.6%[86.2 µM]	7.89µM*
O=C(NCc1ccccc1)c1ccc2c(c1)OCCN(c1ccccc1)C2	?	i	?	-2.1%[88.5 µM]	?	?	?	-1.2%[86.2 µM]	?
COc1ccc(C(=O)Nc2ccc(-c3noc([C@@H]4CCCN4Cc4ccccc4C)n3)cn2)cc1	?	i	10µM*	-13.3%	-49.7%	7.69µM*	12.2µM*	-16.0%	9.68µM*
COc1ccc(-c2cc(N3CCC(NC(=O)c4cc(C)ccc4C)C3)n[nH]2)cc1 (centres undefined)	?	i	-11.2%	-18.1%	?	/	/	/	/
COc1cccc(CCC(=O)N2CCC(Cc3nc(-c4ccc(F)cc4)no3)CC2)c1	?	i	11.2µM*	i	?	13.7µM*	17.2µM*	3.1%	10.9µM*
CN1CC2(CCN(Cc3ccc(-c4ccc(Cl)cc4)o3)C2)OC1=O (centres undefined)	?	i	-13.3%	-0.3%	?	/	/	/	/
O=C(NCCCc1ccccc1)C1CCN(c2cc(C(F)(F)F)ncn2)CC1	?	i	11.2µM*	-12.2%	?	21.7µM*	19.3µM*	-1.0%	10.9µM*
O=C1CC2(CCN(CC3CC3)CC2)Oc2ccccc2N1c1ccccc1	-28.4%	i	1.0%	i	?	/	/	/	/
O=C1NC(=NC2CCCC2)C2(CCN(CC3CC3)C2)N1c1cccnc1 (centres undefined)	0.9%	/	/	4.0%	?	/	/	/	/
COc1ccc(NC(=O)c2cc3n(n2)CC(c2ccc(Br)cc2)OC3)cc1OC (centres undefined)	44.7µM*	i	?	i	?	?	-25.0%	-1.7%	?
CCN1c2cc(C(=O)Nc3ccc(OC)cc3)ccc2C(=O)N2CCCCCC21 (centres undefined)	?	i	6.2%	i	?	/	/	/	/
Cc1cc(=O)n(CC(=O)NCCCc2ccccc2)c(N2CCc3ccccc3C2)n1	44.7µM*	i	?	?	?	?	?	0.0%	-24.1%
CCNC[C@H]1O[C@H](Cc2cc(-c3ccc(F)cc3)on2)CC[C@@H]1O	?	?	?	-1.6%[88.5 µM]	?	?	-20.9%[86.2 µM]	-25.7%[86.2 µM]	?
O=C(CCc1nc2ccccc2s1)N1CCC(Cc2noc(-c3ccc(F)cc3)n2)C1 (centres undefined)	39.8µM*	i	11.2µM*	i	?	21.7µM*	21.7µM*	-7.6%	21.7µM*
CCCC1(CO)CCCN(Cc2cc(-c3ccc(C)cc3)no2)C1 (centres undefined)	?	?	-12.4%	-10.7%	?	/	/	/	/
SMILES	HEK293 tox	FLuc inh	NPR1 antag	GPT2 inhibitor	3T3 cytotox	NPR1 antag cnf	Npr2 selectivity	FLuc counter	GloSensor cGMP
Cc1nc(N2CCC(C(=O)NCc3cccc(Cl)c3)CC2)cc(C(F)(F)F)n1	?	i	10µM*	-11.2%	?	19.3µM*	19.3µM*	7.5%	17.2µM*
CCC(=O)N(C1CCOCC1)C1CCN(Cc2ccc(OC)c(OC)c2)CC1	3.3%	i	-1.6%	i	-18.6%	/	/	/	/
Cc1cnc(CN(C)Cc2cn(-c3ccccc3)nn2)[nH]1	-8.8%	i	0.5%	3.4%	-6.1%	/	/	/	/
O=C(c1cc(F)ccc1F)N1CCC(Cc2noc(C3CC3)n2)C1 (centres undefined)	i	/	/	2.0%	-11.9%	/	/	/	/
COc1ccc(C(=O)N2CCN(c3cc(-c4ccc(Cl)cc4)[nH]n3)CC2)cc1OC	35.5µM*	i	6.31µM*	i	?	15.3µM*	19.3µM*	-10.4%	13.7µM*
O=C(CCc1nc2ccccc2s1)N1CCCC(c2nc(C3CCOCC3)no2)C1 (centres undefined)	?	i	-14.3%	3.2%	-26.3%	-10.3%	1.6%	-7.2%	-4.1%
Cc1nn(-c2ccc(F)cc2)c(Oc2ccc(F)cc2F)c1CCC(=O)NCC1CC1	?	i	?	i	?	?	?	3.7%	?
Cc1ccc2[nH]c(=O)c(CCC(=O)NCCN3CCc4ccccc4C3)cc2c1	-5.4%	i	2.1%	i	4.8%	/	/	/	/
Cc1ccc(-c2cccc(CN3CCCC3C(=O)NC3CCCCC3)c2)cc1Cl (centres undefined)	-25.0%	/	/	/	-22.6%	/	/	/	/

Screening data as filed in PubChem.
